Laboratory results taken from PubChem BioAssay.
Inconclusive results are not listed. Calls of active or inactive are those of the source. Unless noted, no rule for the calls is given here.

What was measured:
[1] = yeast TOR pathway RPL19A-GFP modulators, primary screen, cell-based, S. cerevisiae, multiplex flow cytometry (AID 1862; in the data active = percent of DMSO control GFP below about 86%;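 also: lower values mimic rapamycin by blocking the RPL19A rise seen in DMSO cells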); conditions: S. cerevisiae RPL19A-GFP strain, flow cytometry fluorescence, 3 h; at 10 µM; stronger effect = lower value
[2] = modulators of MEP2-GFP levels in yeast, primary screen, S. cerevisiae, multiplex flow cytometry (AID 1867;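 active = GFP response, as percent of the DMSO control, above the screen-wide mean plus 3 SD, about 139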;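 also: median GFP channel fluorescence of barcode-gated MEP2-GFP cells measured by flow cytometry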); conditions: S. cerevisiae MEP2-GFP strain, 3 h, at 10 µM, stronger effect = higher value
[3] = modulators of CIT2-GFP expression in yeast, primary screen, S. cerevisiae, GFP fusion, multiplex flow cytometry (AID 1870;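 active = percent response above a set limit, the screen-wide mean plus 3 SD, cut at about 130% in these data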;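 also: barcoded CIT2-GFP strain pooled with four other GFP strains with rapamycin as positive control; median GFP fluorescence per well over plate mean of DMSO wells so 100% = DMSO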); conditions: 3 h, at 10 µM, stronger effect = higher value
[4] = modulators of LAP4-GFP expression in yeast, primary screen, S. cerevisiae, multiplex flow cytometry (AID 1873;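 active = GFP signal, as percent of the solvent control, above the screen mean plus 3 SD, about 149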); conditions: 3 h, at 10 µM, stronger effect = higher value
[5] = modulators of AGP1-GFP expression in yeast TOR pathway, primary screen, cell-based, multiplex flow cytometry, S. cerevisiae (AID 1887;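 active = GFP signal above the screen-wide mean plus 3 SD, that is over about 124.5% of the solvent control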;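 also: AGP1-GFP fusion strain of S. cerevisiae within a five-strain barcoded multiplex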); conditions: 3 h, at 10 µM, stronger effect = higher value
[6] = inhibitors of CD8+ T cell-vesicle binding, pilot screen, LFA-1/ICAM-1 modulator project, MLPCN validation set, flow cytometry (AID 2523;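 active = response below a set limit, under 55% cells CD8-positive and vesicle-bound, and CD8 cells' 90th-percentile brightness under 279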;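 as to vesicle binding response: mean PE anti-B7-1 fluorescence of CD8+ cells relative to row control; 100% = QL9-loaded vesicles with DMSO vehicle in the same plate row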); conditions: 2C mouse CD8+ T cells, at 7 µM, stronger effect = lower value; double positive events: measured here: CD8+/vesicle+ event percentage
[7] = molecular target: Integrin beta-1 (Homo sapiens) + Integrin alpha-4 (Homo sapiens) (UniProt P13612+P05556); experiment: inhibition of HUTS-21 binding to VLA-4, pilot screen, VLA-4 allosteric modulator project, U937 cells, HUTS-21 mAb, flow cytometry, validation set (AID 2674;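 active = inhibition above 50%, about 3 SD of the validation set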;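 also: antibody binding induced by the VLA-4 ligand LDV present at three times its Kd; 0% = LDV ligand with antibody and no compound and 100% = antibody without LDV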); conditions: HUTS-21 LIBS mAb binding, at 6.7 µM, stronger effect = higher value
[8] = superoxide lowering in aged yeast cells, pilot screen, validation compound set (AID 2706;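 active = superoxide response below 65% of plate, a cut near 3 SD across the whole screen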;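 also: yeast exposed to compound for one week at 30 degrees C before staining; 100% = mean of all compound wells on the same plate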); conditions: S. cerevisiae aging, superoxide DHE fluorescence; at 10 µM; stronger effect = lower value
[9] = molecular target: Beta-adrenergic receptor kinase 1 (Homo sapiens) (UniProt P25098); experiment: GRK2 binders displacing RNA aptamer, biochemical, validation, human GRK2, bead flow cytometry (AID 488806;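 active = aptamer binding inhibition above 30%, about 3 SD of noise from non-fluorescent compounds; inactive = inhibition at or below 30%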); conditions: bead-bound GRK2, FAM-aptamer displacement, at 10 µM, stronger effect = higher value
[10] = molecular target: Beta-2 adrenergic receptor (Homo sapiens) (UniProt P07550); experiment: beta2AR agonists driving receptor internalization, pilot screen, cell-based, FAP fluorogen, flow cytometry, validation set (AID 504459;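 active = percent response above 42, roughly 3 SD of non-fluorescent test compounds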;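 also: agonist-driven loss of surface beta2AR via internalization measured by FAP dye flow cytometry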); conditions: Am2.2-beta2AR cells, FAP surface receptor flow cytometry; at 10 µM; stronger effect = higher value
[11] = molecular target: AP-2 complex subunit beta (Homo sapiens) (UniProt P63010); experiment: inhibitors of arrestin peptide binding to AP2, pilot screen, biochemical, validation set, GST-AP2 beads, flow cytometry (AID 504541;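 active = inhibition above 54%, about 3 SD of non-fluorescent compounds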;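 also: AP2 carries R879A mutation and is captured from E. coli lysate; bead-bound FITC arrestin peptide fluorescence measuring arrestin peptide binding to AP2; 0% = DMSO wells and 100% = excess unlabeled arrestin peptide control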); conditions: FITC arrestin peptide, at 10 µM, stronger effect = higher value
[12] = yeast V-ATPase proton transport modulators, S. cerevisiae, pHLuorin, HTS validation (AID 504600; in the data active = response above about 15%;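 also: plate controls were DMSO for no effect and reference compound for full effect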); conditions: S. cerevisiae pHLuorin cytosolic pH, at 10 µM, stronger effect = higher value
[13] = system: anti-desmoglein-3 scFv antibody binding to human DSG3; experiment: inhibitors of anti-DSG3 scFv binding to DSG3, pilot screen, biochemical, validation compound set, bead-based, flow cytometry (AID 588368;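 active = binding below the plate cutoff, the plate median minus 3 SD, with a reading above zero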;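 also: signal is the median channel fluorescence of bead-bound GFP antibody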); conditions: Protein G beads, DSG3-Fc, scFv-GFP binding, at 10 µM, stronger effect = lower value
[14] = system: Botulinum neurotoxin type F light chain protease (Clostridium botulinum); experiment: Botulinum neurotoxin type F light chain protease inhibition, multiplex microsphere flow cytometry, validation set (AID 588459); conditions: multiplex microsphere protease substrate cleavage assay, at 10 µM, stronger effect = higher value
[15] = molecular target: Botulinum neurotoxin type A (Clostridium botulinum) (UniProt P0DPI0); experiment: BoNT/A light chain protease inhibitors, biochemical, multiplex microsphere flow cytometry, validation set (AID 588460); conditions: at 10 µM, stronger effect = higher value
[16] = molecular target: Lethal factor (Bacillus anthracis) (UniProt P15917); experiment: Lethal factor protease inhibitors, Bacillus anthracis, multiplex microsphere cleavage assay, validation set (AID 588461); conditions: flow cytometry, at 10 µM, stronger effect = higher value
[17] = inhibitors of fungal efflux pumps CDR1, CDR2, MDR1, pilot screen, validation compound set, multiplex, phenotypic (AID 588506;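 active = efflux inhibition above 0.42, the validation set average plus 4 SD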;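 also: Nile Red retained in cells so higher fluorescence means more efflux inhibition; 0 = negative control wells and 1 = enniatin B 25 µM full block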); conditions: S. cerevisiae pump-expressing triplex, Nile Red efflux flow cytometry; at 10 µM; stronger effect = higher value
[18] = molecular target: ATP-binding cassette sub-family B member 6 (Homo sapiens) (UniProt Q9NP58); experiment: ABCB6 transporter inhibitors, pilot screen, K562-ABCB6 cells, flow cytometry, validation set (AID 588550;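 active = inhibition above the screen-wide mean plus 3 SD, about 51%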;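 also: 0% = DMSO wells and 100% = benzethonium chloride 70 µM positive control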); conditions: K562-ABCB6 porphyrin accumulation, 1 h, at 10 µM, stronger effect = higher value
[19] = promoters of myeloid differentiation in arrested cells, primary screen, cell-based, GFP/MAC1 double positive, flow cytometry, validation set (AID 588685;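 active = differentiation response of at least 50%, scaled between solvent and reference control, from cells with both markers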;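 also: compound exposure lasts four days before antibody staining and flow analysis; 0% = DMSO wells and 100% = 5 µM fulvestrant positive control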); conditions: ER-HoxA9 marrow cells, stronger effect = higher value

Row | Compound | percent of DMSO control GFP [1] | GFP response vs DMSO [2] | percent response of DMSO control [3] | GFP response vs DMSO [4] | GFP response, % of DMSO [5] | double positive events [6] | vesicle binding response [6] | inhibition [7] | superoxide response (% of plate) [8] | aptamer binding inhibition [9] | response [10] | inhibition [11] | response [12] | binding (% of control) [13] | inhibition [14] | inhibition [15] | inhibition [16] | efflux inhibition (fraction of control) [17] | inhibition [18] | differentiation response [19]
1 | C[N+]1(C)[C@@H]2CC[C@H]1CC(OC(=O)C(CO)c1ccccc1)C2 (stereo not given in full) | 105% (inactive) | 96.3% (inactive) | 105% (inactive) | 113% (inactive) | 110% (inactive) | 64.9% | 7000% (inactive) | -14.1% (inactive) | 91% (inactive) | 1% (inactive) | -8.13% (inactive) | -5.05% (inactive) | 0.35% (inactive) | 98% (inactive) | 3.3% (inactive) | -0.2% (inactive) | -4.9% (inactive) | -0.1 (inactive) | 7% (inactive) | -15.2% (inactive)
2 | Cc1cc2c(C(C)C)c(O)c(O)c(C=O)c2c(O)c1-c1c(C)cc2c(C(C)C)c(O)c(O)c(C=O)c2c1O | 107% (inactive) | 103% (inactive) | 97% (inactive) | 130% (inactive) | 112% (inactive) | 63.4% | 161% (inactive) | 11.7% (inactive) | 119% (inactive) | 5% (inactive) | -1.41% (inactive) | 14% (inactive) | 1.35% (inactive) | 64.8% (active) | 2.6% (inactive) | 0.9% (inactive) | -7.5% (inactive) | 0.25 (inactive) | -3% (inactive) | 16.7% (inactive)
3 | CCOC(=O)c1cc2c(cn1)[nH]c1ccccc12 | 98.4% (inactive) | 103% (inactive) | 103% (inactive) | 105% (inactive) | 94.5% (inactive) | 59.3% | 102% (inactive) | -7.79% (inactive) | 96.2% (inactive) | 3% (inactive) | -5.72% (inactive) | -6.1% (inactive) | -1.17% (inactive) | 98.5% (inactive) | 2.3% (inactive) | 0.5% (inactive) | -1.3% (inactive) | -0.39 (inactive) | -6% (inactive) | -1.65% (inactive)
4 | CCOc1ccc(N2C(=O)NC(=O)/C(=C\c3cc(OC)c(OC)cc3[N+](=O)[O-])C2=O)cc1 | 102% (inactive) | 97.7% (inactive) | 109% (inactive) | 89.3% (inactive) | 103% (inactive) | 60.3% | 144% (inactive) | -7.79% (inactive) | 107% (inactive) | 0% (inactive) | 7.81% (inactive) | 7.81% (inactive) | -4.04% (inactive) | 97.9% (inactive) | -3.1% (inactive) | -0.2% (inactive) | 4.2% (inactive) | -0.15 (inactive) | -11% (inactive) | 17.4% (inactive)
5 | CC(C)C(=O)Nc1ccc(S(=O)(=O)N2CC3CC(C2)c2cccc(=O)n2C3)cc1 (stereo not given) | 97.4% (inactive) | 95.2% (inactive) | 104% (inactive) | 86.3% (inactive) | 93.1% (inactive) | 58.5% | 184% (inactive) | -5.89% (inactive) | 106% (inactive) | 3% (inactive) | -5.34% (inactive) | 10.6% (inactive) | -0.52% (inactive) | 100% (inactive) | 4.8% (inactive) | 0.5% (inactive) | 0.3% (inactive) | -0.24 (inactive) | 2% (inactive) | 13.6% (inactive)
6 | CC12CN3CC(C)(CN(C1)C3c1cccs1)C2=O (stereo not given) | 101% (inactive) | 99.3% (inactive) | 109% (inactive) | 97.3% (inactive) | 107% (inactive) | 63% | 181% (inactive) | -9.79% (inactive) | 102% (inactive) | 4% (inactive) | -0.2% (inactive) | -2.92% (inactive) | -1.09% (inactive) | 99.3% (inactive) | -2.3% (inactive) | -0.1% (inactive) | -4.2% (inactive) | 0.05 (inactive) | 6% (inactive) | -7.57% (inactive)
7 | CC(C)C[C@H]1C(=O)N2CCCC2[C@]2(O)O[C@](NC(=O)[C@@H]3C=C4c5cccc6[nH]cc(c56)CC4N(C)C3)(C(C)C)C(=O)N12 (stereo not given in full) | 93.5% (inactive) | 116% (inactive) | 96.6% (inactive) | 79.2% (inactive) | 96.6% (inactive) | 61.2% | 108% (inactive) | -162% (inactive) | 94.2% (inactive) | 5% (inactive) | -35.9% (inactive) | 4.91% (inactive) | 3.06% (inactive) | 109% (inactive) | -7% (inactive) | -1.6% (inactive) | -34.6% (inactive) | 0.41 (inactive) | 10% (inactive) | -6.55% (inactive)
8 | CC(C)(C)C(O)C(Oc1ccc(Cl)cc1)n1cncn1 (stereo not given) | 105% (inactive) | 107% (inactive) | 106% (inactive) | 121% (inactive) | 115% (inactive) | 62% | 218% (inactive) | 1.44% (inactive) | 277% (inactive) | 2% (inactive) | -29.1% (inactive) | 7.17% (inactive) | -0.61% (inactive) | 100% (inactive) | -0.4% (inactive) | 0% (inactive) | -4.4% (inactive) | -0.04 (inactive) | 4% (inactive) | 6.83% (inactive)
